Compounds without any hit were thinned out: in the full panel of roughly 83,000, 20% have a hit.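 Cell lines were cultured in 96-well plates, exposed to a single compound concentration, and assessed for percent growth 48 hours later.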 Calls of active or inactive are those of the source. Rule for the calls: active = growth percent below 10; inactive = the rest.
These compounds were tested on NCI-H522 lung (assay: NCI-60 one-dose screen, 48 h (100 = growth as untreated, 0 = no growth, -100 = all killed)). Conditions: 10 µM unless noted.
With `COc1cc(NCCCN=C(N)N)c2ncccc2c1` the growth was -10.2% (active).
For `ClCCN(CCCl)c1nc(Cl)c(C2CC(c3ccccc3)=NN2c2cc(Cl)cc(Cl)c2)s1` (stereo unspecified), the growth was 97.6% (inactive).
With `CCCCCCCC(=O)OCC(=O)[C@]1(O)Cc2c(O)c3c(c(O)c2[C@@H](OC2CC(N)C(O)C(C)O2)C1)C(=O)c1c(OC)cccc1C3=O` (stereo partly specified) the growth was -63.2% (active).
For `COC[C@@H]1C[C@@]2(C)[C@@H](CC[C@@H]3[C@@H]2CC[C@@]2(C)[C@H]3CC[C@]2(C)O)CC1=O`, the growth was 73.6% (inactive).
With `C[C@]12CC[C@@H]3c4ccc(Oc5nc(N6CC6)nc(N6CC6)n5)cc4CC[C@H]3[C@@H]1CCC2=O` the growth was 31.5% (inactive).
In the case of `O=C1OCC2=C1C(c1ccccc1)c1cc3c(cc1N2)OCO3` (stereo unspecified), the growth is reported as -40.3% (active).
For `CCC1(C)CC(CCNCc2ccccc2O)(c2ccc(C)cc2)CCO1` (stereo unspecified), the growth was 108% (inactive).
For `ClCCN(CCCl)Cc1ccc(Nc2ccnc3cc(Cl)ccc23)cc1`, the growth was -34.7% (active).
In the case of `c1ccc(Nc2nc(-c3ccccc3)c[se]2)cc1`, the growth is reported as 68.6% (inactive).
For `CCN(CC)CCOC(=O)C(OC(C)C)(c1ccccc1)c1ccccc1`, the growth was 82.3% (inactive).
In the case of `CCCc1cc(O)c2c3c(c(=O)oc2c1)CN(C)CC3`, the growth is reported as 18.4% (inactive).
With `ClCCN(CCCl)c1ccc(/C=N/Nc2ncnc3nc[nH]c23)cc1` the growth was 61% (inactive).
In the case of `CCC1(C(C)C)C(=O)NC(=S)NC1=O`, the growth is reported as 105% (inactive).
`CC(C)(N)Cc1ccccc1` was tested, and the growth was 90.9% (inactive).
For `CC1(C)N=C(N)N=C(N)N1c1cccc(CCCCc2ccc(Cl)c(S(=O)(=O)F)c2)c1`, the growth was -9.62% (active).
With `COc1cc(C=C2c3ccccc3C(=O)c3ccccc32)ccc1OCCCCOc1cc2c(cc1OC)C(=O)N1CCCC1C=N2` (stereo unspecified) the growth was -53.1% (active).
In the case of `C[CH2][Sn]([Cl])([Cl])[CH2]C.Oc1ccccc1C=NCCN=Cc1ccccc1O`, the growth is reported as 9.48% (active).
In the case of `COc1ccc(O)c(CNC(=O)CN2CCCC2=O)c1`, the growth is reported as 101% (inactive).
In the case of `CCOC(=O)C(Cc1ccc(N(CCCl)CCCl)cc1)NC(=O)C(CC(C)C)NC(C)=O` (stereo unspecified), the growth is reported as -73.1% (active).
In the case of `C[C@]12CC[C@H]3[C@@H](CC[C@]4(O)C[C@@H](O[C@@H]5O[C@H](CO)[C@@H](O[C@@H]6OC[C@@H](O)[C@H](O)[C@H]6O)[C@H](O)[C@H]5O)CC[C@]34C=O)[C@@]1(O)CC[C@@H]2C1=CC(=O)OC1`, the growth is reported as -35.2% (active).
With `Clc1ccc2nnnn2n1` the growth was 13.2% (inactive).
In the case of `CC1(C)N=C(N)N=C(N)N1c1ccc(CCCCc2ccc(Cl)c(S(=O)(=O)F)c2)c(Cl)c1`, the growth is reported as -14.7% (active).
`CC(=O)[O][Hg][c]1c(N)c(C)cc(C)c1F` was tested, and the growth was -42.2% (active).
In the case of `O=C(NCCN1CC1)C(=O)NCCN1CC1`, the growth is reported as 62.7% (inactive).
With `[Au+].[N-]=C=O.c1ccc(CN2[CH-]N(Cc3ccccc3)C(c3ccccc3)=C2c2ccccc2)cc1` the growth was 5.83% (active).
For `O=C(O)CNC(=O)C(Cl)(Cl)Cl`, the growth was 85.1% (inactive).
For `N#C[Se]Cc1cc(-c2ccccc2)n(-c2ccc(S(N)(=O)=O)cc2)n1`, the growth was -7.38% (active).
`CCCCCC1(CCBr)C(=O)NC(=O)NC1=O` was tested, and the growth was 100% (inactive).
`O=C(O)C(O)C(O)C1[O][Sb]([c]2ccc([N+](=O)[O-])cc2)[O]C1CO` (stereo unspecified) was tested, and the growth was 94.6% (inactive).
For `O=Cc1cn(Cc2ccc(Cl)cc2)c2ccccc12`, the growth was 93.4% (inactive).
In the case of `COc1cc(NC(C)CCCNC2CN3CCC2CC3)c2ncccc2c1` (stereo unspecified), the growth is reported as 82.1% (inactive).
With `Cc1ccc(C(=O)NCCCOc2ccc(N)cc2Cl)cc1S(=O)(=O)F` the growth was 73.5% (inactive).
With `CC(=O)OCC1O[C@@H]([S-])C(OC(C)=O)[C@H](OC(C)=O)[C@@H]1OC(C)=O.[Au+].c1ccc(CN2[CH-]N(Cc3ccccc3)C(c3ccccc3)=C2c2ccccc2)cc1` the growth was -47.6% (active).
For `O=C(Nc1ccc(Cl)cc1)Nc1nccs1`, the growth was -32.3% (active).
For `Clc1ccc(COC(Cn2ccnc2)c2ccc(Cl)cc2Cl)cc1` (stereo unspecified), the growth was 36.4% (inactive).
`CC1CCCC(C[N+](C)(C)C)C1=O` (stereo unspecified) was tested, and the growth was 98.7% (inactive).
For `CC(=O)/C=C/c1ccc2c(c1)OCO2`, the growth was 84.7% (inactive).
`O=C(O)c1ccc([S-])cc1.[Au+].c1ccc(CN2[CH-]N(Cc3ccccc3)C(c3ccccc3)=C2c2ccccc2)cc1` was tested, and the growth was -44.9% (active).

These compounds were tested on A549/ATCC NSCLC in the same assay as above. Conditions: 10 µM unless noted.
`COc1cc(NCCCN=C(N)N)c2ncccc2c1` was tested, and the growth was 84.8% (inactive).
For `ClCCN(CCCl)c1nc(Cl)c(C2CC(c3ccccc3)=NN2c2cc(Cl)cc(Cl)c2)s1` (stereo unspecified), the growth was 94.7% (inactive).
In the case of `CCCCCCCC(=O)OCC(=O)[C@]1(O)Cc2c(O)c3c(c(O)c2[C@@H](OC2CC(N)C(O)C(C)O2)C1)C(=O)c1c(OC)cccc1C3=O` (stereo partly specified), the growth is reported as -97.6% (active).
`COC[C@@H]1C[C@@]2(C)[C@@H](CC[C@@H]3[C@@H]2CC[C@@]2(C)[C@H]3CC[C@]2(C)O)CC1=O` was tested, and the growth was 90.6% (inactive).
For `C[C@]12CC[C@@H]3c4ccc(Oc5nc(N6CC6)nc(N6CC6)n5)cc4CC[C@H]3[C@@H]1CCC2=O`, the growth was 24.9% (inactive).
For `O=C1OCC2=C1C(c1ccccc1)c1cc3c(cc1N2)OCO3` (stereo unspecified), the growth was 12.6% (inactive).
With `CCC1(C)CC(CCNCc2ccccc2O)(c2ccc(C)cc2)CCO1` (stereo unspecified) the growth was 101% (inactive).
In the case of `ClCCN(CCCl)Cc1ccc(Nc2ccnc3cc(Cl)ccc23)cc1`, the growth is reported as 39.2% (inactive).
In the case of `c1ccc(Nc2nc(-c3ccccc3)c[se]2)cc1`, the growth is reported as 87.5% (inactive).
`CCN(CC)CCOC(=O)C(OC(C)C)(c1ccccc1)c1ccccc1` was tested, and the growth was 96.9% (inactive).
In the case of `CCCc1cc(O)c2c3c(c(=O)oc2c1)CN(C)CC3`, the growth is reported as 29.1% (inactive).
`ClCCN(CCCl)c1ccc(/C=N/Nc2ncnc3nc[nH]c23)cc1` was tested, and the growth was 87.7% (inactive).
`CCC1(C(C)C)C(=O)NC(=S)NC1=O` was tested, and the growth was 95.7% (inactive).
With `CC(C)(N)Cc1ccccc1` the growth was 103% (inactive).
With `CC1(C)N=C(N)N=C(N)N1c1cccc(CCCCc2ccc(Cl)c(S(=O)(=O)F)c2)c1` the growth was 10.6% (inactive).
In the case of `COc1cc(C=C2c3ccccc3C(=O)c3ccccc32)ccc1OCCCCOc1cc2c(cc1OC)C(=O)N1CCCC1C=N2` (stereo unspecified), the growth is reported as -37.8% (active).
In the case of `C[CH2][Sn]([Cl])([Cl])[CH2]C.Oc1ccccc1C=NCCN=Cc1ccccc1O`, the growth is reported as 96% (inactive).
`COc1ccc(O)c(CNC(=O)CN2CCCC2=O)c1` was tested, and the growth was 105% (inactive).
`CCOC(=O)C(Cc1ccc(N(CCCl)CCCl)cc1)NC(=O)C(CC(C)C)NC(C)=O` (stereo unspecified) was tested, and the growth was 49.4% (inactive).
For `C[C@]12CC[C@H]3[C@@H](CC[C@]4(O)C[C@@H](O[C@@H]5O[C@H](CO)[C@@H](O[C@@H]6OC[C@@H](O)[C@H](O)[C@H]6O)[C@H](O)[C@H]5O)CC[C@]34C=O)[C@@]1(O)CC[C@@H]2C1=CC(=O)OC1`, the growth was -89.8% (active).
With `Clc1ccc2nnnn2n1` the growth was 77.3% (inactive).
In the case of `CC1(C)N=C(N)N=C(N)N1c1ccc(CCCCc2ccc(Cl)c(S(=O)(=O)F)c2)c(Cl)c1`, the growth is reported as 15.4% (inactive).
For `CC(=O)[O][Hg][c]1c(N)c(C)cc(C)c1F`, the growth was 84.7% (inactive).
`O=C(NCCN1CC1)C(=O)NCCN1CC1` was tested, and the growth was 75.3% (inactive).
With `[Au+].[N-]=C=O.c1ccc(CN2[CH-]N(Cc3ccccc3)C(c3ccccc3)=C2c2ccccc2)cc1` the growth was 92.7% (inactive).
With `O=C(O)CNC(=O)C(Cl)(Cl)Cl` the growth was 98.2% (inactive).
With `N#C[Se]Cc1cc(-c2ccccc2)n(-c2ccc(S(N)(=O)=O)cc2)n1` the growth was -33.1% (active).
For `CCCCCC1(CCBr)C(=O)NC(=O)NC1=O`, the growth was 98.3% (inactive).
In the case of `O=C(O)C(O)C(O)C1[O][Sb]([c]2ccc([N+](=O)[O-])cc2)[O]C1CO` (stereo unspecified), the growth is reported as 94.4% (inactive).
For `O=Cc1cn(Cc2ccc(Cl)cc2)c2ccccc12`, the growth was 64.8% (inactive).
`COc1cc(NC(C)CCCNC2CN3CCC2CC3)c2ncccc2c1` (stereo unspecified) was tested, and the growth was 95.1% (inactive).
In the case of `Cc1ccc(C(=O)NCCCOc2ccc(N)cc2Cl)cc1S(=O)(=O)F`, the growth is reported as 90.1% (inactive).
With `CC(=O)OCC1O[C@@H]([S-])C(OC(C)=O)[C@H](OC(C)=O)[C@@H]1OC(C)=O.[Au+].c1ccc(CN2[CH-]N(Cc3ccccc3)C(c3ccccc3)=C2c2ccccc2)cc1` the growth was 76.3% (inactive).
With `O=C(Nc1ccc(Cl)cc1)Nc1nccs1` the growth was 38.6% (inactive).
With `Clc1ccc(COC(Cn2ccnc2)c2ccc(Cl)cc2Cl)cc1` (stereo unspecified) the growth was 51.7% (inactive).
With `CC1CCCC(C[N+](C)(C)C)C1=O` (stereo unspecified) the growth was 104% (inactive).
For `CC(=O)/C=C/c1ccc2c(c1)OCO2`, the growth was 95.2% (inactive).
With `O=C(O)c1ccc([S-])cc1.[Au+].c1ccc(CN2[CH-]N(Cc3ccccc3)C(c3ccccc3)=C2c2ccccc2)cc1` the growth was 3.5% (active).

— PubChem BioAssay (NCI)
